# Records with an inconclusive call do not appear. A number with no mark means an inactive call. The source made the active and inactive calls. Calls come from the whole dose curve; as a rule, active = well fitted inhibition curve with a large enough effect; inconclusive = small, poorly fitted or top-dose-only effect, or effect the other way; inactive = no such curve, though single readings can be large or run the other way.
# Assay: Confirmatory Assay for General miRNAs Modulators and/or Inhibitors/Activators of miR-21
# Details: HeLa miR-21 FLuc reporter, luminescence, 48 h; series mostly up to 38.3 µM; activity change, negative = inhibition: at the top concentration
# Source text: MLSCN Grant: 1 R21 NS059478-01 Assay Provider: Qihong Huang, The Wistar Institute NCGC Assay Overview: MicroRNAs (miRNAs) are endogenously encoded small (~20-25 nucleotides), nonprotein-coding RNAs that are involved in post-transcriptional repression of target messenger RNAs (mRNAs) (Le and Hannon, 2004). Estimated to be involved in the regulation of 30% of all protein-coding mRNAs (Filipowicz et al., 2008), miRNAs play a significant role in many biological processes including cellular differentiation and tissue development (Ghildiyal and Zamore, 2009).
# NCGC Assay Protocol Summary: Reagents: HeLa cells stably expressing firefly luciferase (FLuc) under the control of a CMV promoter (upstream) and a miR-21 binding sequence directly downstream of the gene. These cells endogenously express miR-21. Control compounds used were compound C3 (provided by collaborator), N6-phenyladenosine (MP Biomedicals, 0215379625), and DMSO. Assay Summary: 6uL of HeLa miR-21-FLuc cells in assay buffer (DMEM, Invitrogen #21063-029; 10% FBS, HyClone #SH30071.03) were dispensed at 2000cells/well (3.3 x 10^5 cells/mL) into Greiner solid-white TC-treated 1536-well plates using a Multidrop Combi (Thermo Fisher Scientific). Plates were incubated for one hour at 37 degree Celsius, 95% humidity, 5% CO2. These assay plates were then treated with 23nL of compound or DMSO using a Kalypsys pin tool, which allows for delivery of a 24-point titration of each compound to the assay plate, with a final compound concentration ranging from approximately 40uM to 5pM. Assay plates were then incubated for 48 hours. After incubation, plates were allowed to come to RT for one hour prior to delivery of 3uL of 3X luciferase detection reagent. After a 15 minute incubation to allow for cell lysis, luciferase activity was measured using a ViewLux CCD imager (PerkinElmer), with an average exposure time of 2-12 seconds. Keywords: NIH Roadmap, MLPCN, MLSMR, qHTS, miR-21, microRNA, firefly luciferase, FLuc.
Compound,Potency,"activity change, negative = inhibition [%]"
Cc1ccc(Nc2ncnc(N)n2)cc1C,11.3 µM (active),–
CC(C)COc1ccc(C(=O)Nc2cc(-c3ccccc3)no2)cc1,3.56 µM (active),–
CCc1ccc2oc(C(=O)Nc3nonc3CC)c(C)c2c1,7.11 µM (active),–
Cc1c(-c2nsc(NC(=O)c3cccs3)n2)nnn1-c1ccc(Cl)cc1,14.2 µM (active),–
CC1=C(c2ccc(C)c(C)c2)S(=O)(=O)N=C1N1CCC(C(=O)NCCc2ccc(Cl)cc2)CC1,–,27.4
Cc1c(-c2nc(-c3ccc(C(F)(F)F)cc3)no2)n(C)oc1=O,0.318 µM (active),–
COc1ccc(CNc2nc(-c3ccco3)nn2C(=O)CC(C)C)cc1,11.3 µM (active),–
CC(C)(C)C1CCc2nc(NC(=O)Cc3cn4ccsc4n3)sc2C1 (configuration not stated),11.3 µM (active),–
Cc1ccc(CNc2nc3nc(C)c(Cl)c(C)n3n2)cc1,4 µM (active),–
Cc1cccc(OCc2nnc(SCC(=O)Nc3ccc(N4CCOCC4)cc3)o2)c1,–,-7.71
Nc1c(C(=O)Nc2ccccc2Br)sc2nc(-c3cccs3)ccc12,–,-42.2
COc1ccc(OCC(=O)Nc2cc(-c3nc4ccccc4s3)ccc2C)cc1,4 µM (active),–
Cc1c(-c2nsc(NC(=O)c3cccs3)n2)nnn1-c1ccc(F)cc1,0.565 µM (active),–
O=S(=O)(c1ccc(F)cc1)n1ccc(-c2cnc(-c3ccccc3)s2)n1,5.65 µM (active),–
Cn1c(=O)[nH]c2cc(-c3noc(-c4ccc(F)cc4)n3)ccc21,10 µM (active),–
CCc1ccc(-n2nnc(-c3nc(-c4cccs4)no3)c2N)cc1,3.18 µM (active),–

Compound,Potency,"activity change, negative = inhibition [%]"
COc1cc(-c2nc3cnccn3c2Nc2ccc(C(C)C)cc2)ccc1O,2.83 µM (active),–
COc1ccc(OCC(=O)Nc2ccc(-c3nc4cc(Cl)ccc4o3)cc2)cc1,0.503 µM (active),–
CC(=O)Nc1nc2c(C)cc(NC(=O)C3CCCCC3)cc2s1,1.79 µM (active),–
Cc1cccc(-n2nnc(-c3nc(-c4cccs4)no3)c2N)c1,0.634 µM (active),–
Cc1ccc(NC(=O)Cn2nnc(-c3nc(-c4ccc(Cl)cc4)no3)c2N)cc1C,–,-16.5
COc1ccc(NC(=O)c2ncn(-c3ccccc3)n2)cc1Cl,12.6 µM (active),–
CCc1cccc(-n2nnc(-c3nsc(NC(=O)c4cccs4)n3)c2C)c1,10 µM (active),–
Cc1cc(C)c2c(N)c(C(=O)Nc3ccccc3F)sc2n1,1.42 µM (active),–
O=C(CSc1nnc(-c2ccc(C(F)(F)F)cn2)o1)Nc1cccc(Cl)c1,2.25 µM (active),–
COc1ccc(OCC(=O)Nc2ccc(-c3nc4cc(C)c(C)cc4o3)cc2)cc1,0.4 µM (active),–
O=C(COc1ccccc1F)Nc1ccc(-c2nc3ccccc3s2)cc1,1.26 µM (active),–
CC(=O)c1cnc2nc(SCc3ccccc3)nn2c1C,6.34 µM (active),–
Cc1ccc(SCC(=O)Nc2ccc3oc(-c4ccc(F)cc4)nc3c2)cc1,15.9 µM (active),–
O=C(CSc1nnc(-c2ccc(Cl)cc2)o1)Nc1ccc(F)cc1,1.79 µM (active),–
COc1ccc(NC(=O)CSc2nnc(-c3cccs3)o2)cc1,10 µM (active),–
Cc1ccccc1Nc1nc(N)nc(CN(C)c2ccccc2)n1,11.3 µM (active),–

# — PubChem BioAssay AID2508 (National Center for Advancing Translational Sciences (NCATS), 2010)
